Assay results as given in PubChem BioAssay (NCATS).
Records with an inconclusive call do not appear. Calls of active or inactive are those of the source. Calls come from the whole dose curve; as a rule, active = well fitted activation curve with a large enough effect; inconclusive = small, poorly fitted or top-dose-only effect; inactive = flat fitted curve, though single readings scatter.

experiment: Primary redox qHTS assay for identification of artifact compounds. (AID 1845223); settings: Amplex Red/HRP redox cycling with DTT, fluorescence; series mostly up to 53.8 µM
In short: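 Amplex Red (25 uM) and HRP (250 mU/mL) in HBSS, with compounds for 15 min, then 250 uM DTT for 30 min, room temperature, dark. Fluorescence 525/598 nm read; normalized to DMSO and 10 uM DA3003; Hill fit.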

Structure (SMILES) | outcome
COC1CC(=O)C23C(=O)NC(CC(C)C)C2C(C)=C(C)C(OO)C3/C=C(\C)CCC(O)C1O (configuration not stated) | inactive
C[C@@H]1C(=O)O[C@H]2[C@H](O)[C@@]34[C@@H]5OC(=O)[C@@]3(O[C@@H]3OC(=O)[C@@H](O)[C@@]34[C@H](C(C)(C)C)[C@H]5O)[C@@]12O | inactive
COc1c(C(C)C)cc2c(c1O)[C@@]1(C(=O)O)CCCC(C)(C)C1CC2 (some centres not stated) | inactive
CCC1NC(=O)C2C(Cl)C(Cl)CN2C(=O)C(C(C)O)NC(=O)CC(c2ccccc2)NC(=O)C(CO)NC1=O (configuration not stated) | inactive
CCc1[nH]c2ccc(OC)cc2c1CCN(C)C | inactive
COc1ccccc1CN[C@H]1C2CCN(CC2)[C@H]1C(c1ccccc1)c1ccccc1 | inactive
N#C[C@@H](O[C@@H]1O[C@H](CO[C@@H]2O[C@H](CO)[C@@H](O)[C@H](O)[C@H]2O)[C@@H](O)[C@H](O)[C@H]1O)c1ccccc1 | inactive
COc1cc(CCNCc2ccccc2O)c(OC)cc1C#N | inactive
C[C@H]1O[C@@H](O[C@H]2C[C@@H](O)[C@]3(CO)C4C(CC[C@]3(O)C2)[C@@]2(O)CC[C@H](C3=CC(=O)OC3)[C@@]2(C)C[C@H]4O)[C@@H](O)[C@@H](O)[C@H]1O (some centres not stated) | inactive
Cc1c(Cl)cccc1S(=O)(=O)Nc1nc(CC(=O)N2CCN(C)CC2)cs1 | inactive
Cc1cn(C[C@H](N)C(=O)O)c(=O)n(Cc2cc(-c3ccccc3)sc2C(=O)O)c1=O | inactive
Cc1cccc(NC(=O)N[C@@H]2N=C(c3ccccc3)c3ccccc3N(C)C2=O)c1 | inactive
